FBW7 act = human FBW7 E3 ligase activation, primary screen. AlphaScreen FBW7–phospho-cyclin E peptide binding, activator screen. normalized activity (activation), % at 26.1 µM. 650,000 tested, 0.13% active. AID 1259310; in the data active = normalized activity above about 1.9%;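 also: purified mutant Fbw7 with reduced substrate affinity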
TEAD-YAP inh = TEAD-YAP interaction inhibition | HEK-TIYL cells, TEAD-Gal4/YAP UAS-luciferase luminescence | inhibition, % at 9.12 µM | 640,000 tested, 1.4% active | AID 1259422; in the data active = inhibition above about 32%;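 also: 0% = median of test compound wells and 100% = reference inhibitor wells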
MITF primary = inhibitors of human MITF; 650,000 tested, 0.91% active; inhibition, % at 2.6 µM; AlphaScreen MITF homodimerization, bead proximity signal; AID 1259374; O75030; in the data active = inhibition above about 50%;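 also: 0% = vehicle wells with protein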
GPR151 activ = activates the human receptor GPR151; Q8TDV0; PathHunter beta-arrestin GPR151 cells, luminescence; activation, % at 11.2 µM; 650,000 tested, 1% active; in the data active = activation above about 4.9%;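 also: 0% = median of compound wells and 100% = cells with positive control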
GPR151 conf act = confirmation of human GPR151 activators | shares compounds with GPR151 activ | GPR151 PathHunter beta-arrestin cells, luminescence, 90 min; % of EA-reagent control over plate median | activation, % at 11.2 µM | 6,700 tested, under 10 active | AID 1508609;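 active = mean percent activation across replicates above the confirmation screen cutoff of 4.91%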
GPR119 ag = counter-screen for GPR151 activators: effect on human GPR119; shares compounds with GPR151 activ; GPR119 PathHunter beta-arrestin cells, luminescence, 90 min; 0 = compound-well median, 100 = enzyme-acceptor control; AID 1508611; 6,700 tested, 0.3% active; activation, % at 11.2 µM;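 active = mean percent activation in the counterscreen above 29.09%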;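 also: counterscreen on off-target GPR119 to flag nonselective hits from the GPR151 activator screen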
Target sequence (Q8TDV5 whole entry, looked up): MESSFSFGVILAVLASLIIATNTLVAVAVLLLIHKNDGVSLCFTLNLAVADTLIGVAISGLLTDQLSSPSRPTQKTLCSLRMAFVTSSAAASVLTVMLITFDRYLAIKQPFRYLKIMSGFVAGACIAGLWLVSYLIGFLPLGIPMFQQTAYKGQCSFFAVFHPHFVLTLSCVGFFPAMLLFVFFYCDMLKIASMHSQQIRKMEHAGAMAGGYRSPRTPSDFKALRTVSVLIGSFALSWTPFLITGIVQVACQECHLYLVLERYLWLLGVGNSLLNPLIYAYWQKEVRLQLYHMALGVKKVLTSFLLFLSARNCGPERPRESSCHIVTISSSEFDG
* = called active by the depositor; · = not tested or not shown; ! = a repeat was not active. Most compounds without a hit are left out; they make up all but 3.4% or so of the library.

SMILES	FBW7 act	TEAD-YAP inh	MITF primary	GPR151 activ	GPR151 conf act	GPR119 ag
COc1ccccc1C1C=C(c2ccc(I)cc2)Nc2ncnn21 (stereo not given)	0.1	2.7	2.5	7.4*	-0.1	-8.4
CC1(C)Cc2c(sc3nc(SCC(=O)O)n(Cc4ccccc4)c(=O)c23)CO1	0.0	10.9	-5.7	-0.8	·	·
CCC(C)C(=O)Nc1nnc(SCC(=O)NC2CCCC2)s1 (stereo not given)	0.0	5.1	13.3	-0.1	·	·
COc1ccc(-c2ncc(C)c(NC3CCN(Cc4ccccc4)CC3)n2)cn1	-0.1	19.4	2.7	-0.1	·	·
CCOc1cc(C2C(C(=O)OC)=CN(CCOC)C=C2C(=O)OC)cc([N+](=O)[O-])c1O	-0.4	4.4	5.6	6.0*	0.9	-1.3
CCN1/C(=C\c2c(O)c(=O)c2=O)Sc2ccccc21	0.0	-5.1	11.3	-1.0	·	·
COC(=O)c1c(NC(=O)c2ccc(C)cc2)sc2c1CCCC2	0.0	3.7	0.9	6.5*	0.4	13.9
CC1(C)CC(=O)c2sc(NC(=O)COc3ccc(Cl)cc3)nc2C1	-0.1	8.1	4.0	6.4*	0.1	2.9
CCOc1ccc(NC(=O)CSc2nnc(-c3ccncc3)n2CC(C)C)cc1	-0.1	-2.5	1.2	0.4	·	·
O=C(COc1ccc(S(=O)(=O)Nc2ccccc2)cc1)Nc1ccc(F)c(Cl)c1	0.2	4.3	15.8	-1.5	·	·
CC[C@@H]1NC(=O)[C@H]2CN(C(=O)Oc3ccccc3)CCN2C1=O	1.0	-2.3	16.4	-0.6	·	·
Cc1ccc(NC(=O)COc2ccc(Br)cc2)cc1	0.6	0.6	10.9	-0.4	·	·
CCC(Sc1nnc2c3cc(Br)ccc3n(C)c2n1)C(=O)Nc1ccc(S(N)(=O)=O)cc1 (stereo not given)	0.4	-9.8	3.0	8.5*	0.0	9.5
O=C(CCl)NC(=O)c1ccccc1Cl	0.2	0.4	-10.8	-0.5	·	·
COc1cc(Br)cc2cc(C(=O)Nc3ccc(O)cc3)c(=O)oc12	-0.1	-1.0	-17.2	7.6*	-0.1	8.1
OCCN1CCN(c2nc3ccccc3n3ccnc23)CC1	0.0	2.6	-3.2	-1.0	·	·
Cc1nc(N)n(N)c(=O)c1Cc1ccccc1	-0.1	-1.5	-8.7	6.4*	0.7	-2.8
COCCOC(=O)C1=C(C)NC(C)=C(C(=O)OCCOC)C1c1cn(-c2ccccc2)nc1-c1cccs1	-0.3	3.1	-2.8	1.0	·	·
COC(=O)c1cnn(C(=O)c2ccc(OC)cc2)c1N	0.1	-3.6	5.7	6.2*	-0.2	-0.2
COC(=O)c1ccccc1NC(=O)CSc1n[nH]c(-c2ccccc2)n1	0.7	4.1	11.3	5.0*	-1.4	-13.1
CC(C)Oc1ccc(CNC(=O)Cn2c(=O)oc3ccccc32)cc1	-0.1	-7.6	-0.9	5.3*	0.0	6.7
CC(c1ccccc1)C(CC(=O)Nc1ccccc1)C(=O)O (stereo not given)	0.1	-4.3	1.2	0.4	·	·
Cc1cccc(CNC2CCN(c3ccc(C(=O)N4CCCC(O)C4)cc3)CC2)n1 (stereo not given)	-0.1	-8.3	6.4	6.7*	0.1	-0.2
CC(=O)Nc1ccc(Nc2nc(Nc3nc4ccccc4n3C)nc3nc[nH]c23)cc1	-0.3	-0.8	8.5	-0.7	·	·
Cc1cc(NC(=O)CSc2nc3[nH]ncc3c(=O)[nH]2)no1	0.1	14.4	-0.5	1.0	·	·
SMILES	FBW7 act	TEAD-YAP inh	MITF primary	GPR151 activ	GPR151 conf act	GPR119 ag
CCOCCn1ccc2c(OCC(=O)NCCOC)cccc2c1=O	0.0	0.3	7.7	13.8*	0.9	2.4
C=CCOc1ccc(CNC2CCCC2)cc1OC	0.1	-1.2	-23.9	5.7*	-0.3	3.0
Cc1nc2ccccn2c(=O)c1CCN1CCC(C(=O)c2ccc(F)cc2)CC1	0.7	-3.0	6.6	9.9*!	-0.4	-4.5
CCc1ccc(NC(=O)c2ccc(F)c(S(=O)(=O)NCc3ccc(C)cc3)c2)cc1	0.0	-3.8	-6.1	1.6	·	·
Cn1c(Nc2nc3ncnc(NCCOc4ccccc4)c3[nH]2)nc2ccccc21	-0.4	6.1	20.0	4.9*	-0.6	-10.2
CC(=O)NCc1c(C)ncc2c1CCN(C(=O)c1cc3ccccc3o1)C2	-0.2	-10.8	2.3	1.1	·	·
Cn1c(=O)c2c(SCCC3OCCO3)nc(C3CCCCC3)nc2n(C)c1=O	-0.2	-3.9	-15.2	7.9*	3.3	8.3
Cc1cccn2c(CN(C)CCC3CCOCC3)c(C(=O)N(C)CCc3ccccc3)nc12	0.1	4.7	2.1	6.2*	-0.1	-4.2
O=S(=O)(NC1CCN(Cc2ccccc2)CC1)c1ccc(F)c(F)c1	0.7	7.7	13.7	7.1*	0.9	-2.7
Cn1nc(CN)c2ccccc2c1=O	0.0	10.7	0.0	-2.9	·	·
C=CCOC(=O)/C(C#N)=C/c1ccc(OCC(=O)O)cc1	0.0	-3.0	-8.0	-2.0	·	·
COc1cc(Nc2nc(NCc3cccnc3)c3ncn(-c4ccccc4)c3n2)cc(OC)c1OC	0.0	1.3	12.1	1.1	·	·
COc1ccc(N2C(=O)/C(=C/c3cccs3)C(=O)NC2=S)c(OC)c1	0.0	7.7	8.3	5.2*	0.4	1.9
C#CCOC(=O)CCCNc1ccc([N+](=O)[O-])cc1[N+](=O)[O-]	0.1	0.8	14.7	5.6*	-0.7	7.1
CCOCCCNc1c(-c2ccccc2)nc2cnccn12	0.1	5.7	8.7	5.6*	-0.5	4.8
CCOC(=O)c1nc(N)nc(Nc2ccccc2)n1	-0.6	8.8	15.4	11.0*	-0.3	1.4
COC(=O)c1sc(NC(=O)CSc2ncccc2-c2nc3ccccc3[nH]2)nc1C	0.0	0.5	10.2	1.8	·	·
Cn1c(SCC(=O)NNC(=O)C2CCCCC2)nnc1-c1ccccc1N	-0.1	1.6	5.6	1.4	·	·
CN1/C(=C/c2cc[n+](C)cc2)Sc2ccccc21	0.2	31.6	-3.5	1.9	·	·
CCOc1ccc(NC(=O)c2sc3ncn(CC(=O)N4CC(C)CC(C)C4)c(=O)c3c2C)cc1 (stereo not given)	-0.1	19.9	2.0	6.3*	-0.5	-0.4
CN(C)S(=O)(=O)N1CCC(Oc2ccc(C(=O)NC3CCc4ccccc43)cc2)CC1 (stereo not given)	-0.1	-27.0	-2.9	-1.0	·	·
COc1cc(CN2CCN(c3ccccc3Cl)CC2)cc2c1OCO2	0.0	7.5	33.6	5.5*	1.1	11.2
COc1cc2nc(Nc3ccccn3)nc(Nc3ccc(Oc4ccccc4)cc3)c2cc1OC	-0.2	-6.0	-6.2	-1.8	·	·
COc1ccc2c(C)nc(Nc3nc(O)c(C)c(=O)[nH]3)nc2c1	0.1	11.0	8.6	-0.6	·	·

From PubChem BioAssay
